Measurements from PubChem BioAssay AID2391 (Southern Research Specialized Biocontainment Screening …, 2010).
Out of some 310,000 compounds screened, about 410 (0.13%) were called active. About 2% were inconclusive and are not listed. No rule for the calls is given here. A selection follows. Potency and affinity values are given separately.

Assay: RSV antiviral activity via CPE protection, HEp-2 cells, primary 10 µM value included (AID 2391)
Conditions: RSV-induced CPE inhibition, at 10 µM, stronger effect = higher value

CPE inhibition, inactive:
c1ccc(-n2cc(CN3CCCC3)c(-c3ccc4c(c3)OCO4)n2)cc1 5.52%, Cc1ccc(NC(=O)c2sc(N)nc2-c2ccc([N+](=O)[O-])cc2)cc1C -0.73%, Cc1ccccc1C(=O)NC(C)C(c1cccs1)N1CCOCC1 (stereo unspecified) -0.28%, Cc1nn(-c2ccccc2)c2nc(N)c(C#N)c(-c3ccc(O)c(O)c3)c12 39.2%, Cc1nn(-c2ccc(F)cc2)c2nc(N)c(C#N)c(-c3ccc(O)c(O)c3)c12 0.04%, Cc1ccc(C)c2c1cc(C)c1nnc(SCC(=O)NCc3ccc4c(c3)OCO4)n12 2.14%, CCOC(=O)/C(C#N)=C/c1c(N2CCN(c3ccc(OC)cc3)CC2)nc2c(C)cccn2c1=O 7.79%, Cc1ccc(N2CC(O)Cn3c2nc2c3c(=O)n(C)c(=O)n2C)cc1 (stereo unspecified) 0.84%, Cc1csc(NC(=O)CSc2nnc(C)c(=O)n2N)n1 -0.18%, NNC(=O)c1[nH]c(-c2ccccc2)cc1-c1ccccc1 0.95%, O=C1c2ccccc2C(Nc2ccccc2)N1Cc1ccc2c(c1)OCO2 (stereo unspecified) 8.65%, O=C1c2ccccc2C(Nc2ccc3c(c2)OCO3)N1Cc1ccc2c(c1)OCO2 (stereo unspecified) 13.8%, C/C=C/C(=O)Nc1nnc(-c2ccccc2C)s1 0.32%, CCOc1cccc(C(=O)Nc2ccccc2C(=O)N2CCN(C)CC2)c1 -0.42%, CC(CC(=O)Nc1nccs1)c1ccccc1 (stereo unspecified) -0.09%, COc1cc2c(cc1OC)CN(C(=O)c1cccc(S(=O)(=O)N(C)C)c1)CC2 1.79%, O=C(c1cccc(S(=O)(=O)N2CCc3ccccc32)c1)N1CCc2ccccc2C1 7.22%, O=C(C1CC(=O)N(c2ccc(F)cc2)C1)N1CCOCC1 (stereo unspecified) 3.24%, Cn1c(O)c(/C=C2\C=Nc3ccccc32)sc1=Nc1ccc(C(=O)O)cc1 1.42%, C/C(=N\NC(=O)c1ccc(NS(=O)(=O)c2cccs2)cc1)c1ccncc1 3.91%, C/C(=N\NC(=O)c1ccc(NS(=O)(=O)c2cccs2)cc1)c1ccccc1 -0.3%, CC(C)=CCCC(C)CN1CCC(n2nccc2NC(=O)c2ccc3c(c2)OCO3)CC1 (stereo unspecified) -0.22%, COCCCNC(=O)c1ccc(Cn2c(=O)c3ccccc3n(Cc3ccccc3C)c2=O)cc1 1.4%, COCCCNC(=O)c1ccc(Cn2c(=O)c3ccccc3n(Cc3cc(C)ccc3C)c2=O)cc1 1.91%, O=C(NCc1ccco1)c1ccc(Cn2c(=O)c3ccccc3n(Cc3cccc(Cl)c3)c2=O)cc1 18.6%, O=C(NCc1ccco1)c1ccc(Cn2c(=O)c3ccccc3n(Cc3cccc(F)c3)c2=O)cc1 4.05%, N#Cc1ccccc1Cn1c(=O)n(Cc2ccc(C(=O)NCc3ccco3)cc2)c(=O)c2sccc21 2.1%, O=C(CCCn1c(=O)c2sccc2n(Cc2ccc(F)cc2)c1=O)NCc1ccco1 -0.44%, O=C(NCc1ccco1)c1ccc2c(=O)n(-c3ccccc3)c(=O)n(Cc3cccc(F)c3)c2c1 0.67%, N#Cc1ccccc1Cn1c(=O)n(Cc2ccc(C(=O)NCc3ccco3)cc2)c(=O)c2ccccc21 2.54%, CCN1CCCC1CNC(=O)Cn1ncc2c(=O)oc3ccc(C)cc3c21 (stereo unspecified) 2.08%, Cc1ccccc1/C=N\NC(=O)c1ccc(Cn2cccn2)o1 1.85%, O=c1nc2ccccc2c2n1CC(CN1CCN(c3ccc(F)cc3)CC1)N2 (stereo unspecified) -0.72%, CCCOc1ccccc1C1NC(=O)NC(C)=C1C(=O)OCCOCC (stereo unspecified) -0.41%, CCC(C)c1ccccc1NC(=S)Nc1cccnc1 (stereo unspecified) 3.94%, Cc1ccc(N2C(=O)N(C(C)C)C(C)(C)CC2(C)O)cc1 (stereo unspecified) 2.14%, O=C(c1cccc(Cl)c1)C1CCCN(C(=O)c2ccoc2)C1 (stereo unspecified) -0.58%, O=c1cc(-c2ccc(O)c(O)c2)oc2cc(O)c(C3OC(CO)C(O)C(O)C3O)c(O)c12 (stereo unspecified) 0.47%, O=c1cc(-c2ccc(O)cc2)oc2c(C3O[C@H](CO)[C@@H](O)[C@H](O)[C@H]3O)c(O)cc(O)c12 (stereo partly specified) -1.94%, O=C1c2cccnc2C(Nc2ccccc2Br)N1Cc1ccco1 (stereo unspecified) 4.55%, COc1ccc(OC)c(NC2c3ncccc3C(=O)N2Cc2ccco2)c1 (stereo unspecified) 6.51%, COc1cc(NC2c3ncccc3C(=O)N2Cc2ccco2)cc(OC)c1 (stereo unspecified) 9.47%, O=C1c2cccnc2C(Nc2cccc(F)c2)N1Cc1ccco1 (stereo unspecified) 12%, CCCOc1ccc(CN(C(=O)c2cccc(OC)c2)C2CCS(=O)(=O)C2)cc1 (stereo unspecified) 0.38%, CC(O)CNc1nc2ccccc2n1CC(=O)NCC(F)(F)F (stereo unspecified) 0.4%, O=C(Oc1ccc(C(=S)N2CCOCC2)cc1)c1ccc([N+](=O)[O-])cc1[N+](=O)[O-] 1.71%, O=C(COc1ccc(F)cc1Cl)Nc1ccc(S(=O)(=O)Nc2nccs2)cc1 -1.6%, CC(C)(C)c1cc(CNC2CS(=O)(=O)C[C@@H]2O)cc(C(C)(C)C)c1O (stereo partly specified) 0.68%, COC(=O)c1cccc(Nc2nc3ccccc3nc2C)c1 7.1%, Cc1cc(Nc2cccc(Cl)c2)c2ccccc2n1 11%, CCOc1ccc(-c2c(C(=O)N/N=C/C3CC=CCC3)nnn2-c2nonc2N)cc1 (stereo unspecified) 0.26%, CC1=NOC2(C1)N(C)c1ccccc1C2(C)C (stereo unspecified) -0.95%, CN1c2ccccc2C(C)(C)C12CC(c1ccc(Cl)c(S(=O)(=O)N3CCCC3)c1)=NO2 (stereo unspecified) 3.21%, CCN(CC)S(=O)(=O)c1ccc(C2=NOC3(C2)N(C)c2ccccc2C3(C)C)cc1 (stereo unspecified) 49.6%, CN1c2ccccc2C(C)(C)C12CC(CCl)=NO2 (stereo unspecified) 0.62%, COC(=O)COc1ccc(S(=O)(=O)NCc2ccc3c(c2)OCO3)cc1C 1.14%
